The subject of experiment [1] is Plasmodium falciparum. The experiment in a line: GSK_TCMDC: Inhibition of Plasmodium falciparum 3D7 in whole red blood cells, using parasite LDH activity as an index of growth. Test compounds present at 2uM. Type of experiment: functional.
Experiment [2] deals with Plasmodium falciparum. The experiment in a line: GSK_TCMDC: Inhibition of Plasmodium falciparum Dd2 in whole red blood cells, using parasite LDH activity as an index of growth. Test compounds present at 2uM. Type of experiment: functional.

On to `Cc1cc(=O)c(-c2ccc(Oc3ccc(OC(F)(F)F)cc3)cc2)c(C)[nH]1`, for which the Inhibition is given as 93% in experiment [1] and 61% in experiment [2].
The matching figures for `CCc1cc(COc2ccc(CNCCC(C)C)cc2I)c(OCc2ccccc2)c(COc2ccc(CNCCC(C)C)cc2I)c1.Cl`: 89% and 15%.
In the case of `N=C(NCC1CC1c1ccccc1)c1cccc(C(=N)NCC2CC2c2ccccc2)n1` (configuration not stated), the Inhibition in experiment [1] amounted to 95%; in experiment [2], 0%.
For `CCCCCCOc1ccc2ccccc2c1CNCCCCCCNCc1c(OCCCCCC)ccc2ccccc12.CS(=O)(=O)O`, the Inhibition is reported as 85% in experiment [1] and 55% in experiment [2].
Take `CC(=NNC(S)=NCCc1ccccn1)c1ccccn1`: the Inhibition was determined as 100% in experiment [1] and 95% in experiment [2].
With `Cc1nc2nc(N)nc(N)c2c(C)c1Cc1ccc([N+](=O)[O-])cc1.Cl`, the figures for the Inhibition in experiment [1] and in experiment [2] were 98% and 11%, respectively.
Regarding `Cn1c(N)cc(-c2cccc(I)c2)c2c(=O)nc(N)nc1-2`, the figures for the Inhibition in experiment [1] and in experiment [2] were 89% and 75%, respectively.
As to `COc1ccc2c(c1CCNCCCCNCCc1c(OC)ccc3c1CCCC3)CCCC2.CS(=O)(=O)O`, the figures for the Inhibition in experiment [1] and in experiment [2] were 100% and 25%, respectively.
Regarding `Nc1nc(N)c2c(ccc3[nH]c(-c4ccccc4Cl)nc32)n1`, the Inhibition in experiment [1] and in experiment [2] was 100% in each case.
In the case of `Cc1nc(C)c(-c2ccc(Oc3cc(Cl)cc(Cl)c3)cc2)c(O)c1Br`, the figures for the Inhibition in experiment [1] and in experiment [2] were 96% and 97%, respectively.
In the same order, the values of `COc1cccc(Cn2ccc3c4c(N)nc(N)nc4ccc32)c1` are 99% and 96%.
Consider `COc1cc(Cc2cnc3nc(N)nc(N)c3c2C)cc(OC)c1OC`, for which the figures for the Inhibition in experiment [1] and in experiment [2] were 95% and 98%, respectively.
For `CCOc1cc(Cc2cnc(N)nc2N)ccc1OC.Cl`, the Inhibition in experiment [1] is on record as 88%; in experiment [2] it was 0%.
On to `COc1cc(Cc2cnc(N)nc2N)cc(OCCCCC#N)c1OC`, for which the figures for the Inhibition in experiment [1] and in experiment [2] were 86% and 0%, respectively.
In the case of `CCCCCCn1ccc2c3c(N)nc(N)nc3ccc21`, the Inhibition in experiment [1] amounted to 99%; in experiment [2], 91%.
With `CC(CNC(=N)c1cccc(C(=N)NCC(C)Oc2cccc(C3CCCCC3)c2)n1)Oc1cccc(C2CCCCC2)c1.Cl` (configuration not stated), the Inhibition in experiment [1] is listed as 90%; in experiment [2], 31%.
Take `COc1ccc(-c2cnc(N)nc2N)cc1Cl`: the Inhibition came to 84% in experiment [1] and 1% in experiment [2].
As for `Cl.Nc1nc(N)c2c(n1)CCc1cc(Br)ccc1-2`, the Inhibition in experiment [1] amounted to 87%; in experiment [2], 4%.
As to `O=c1c2ccc(Sc3ccccn3)cc2n(-c2ccccc2)c2cc(Sc3ccccn3)ccc12`, the Inhibition stood at 89% in experiment [1] and 70% in experiment [2].
In the same order, the values of `CCCCNCc1cc(Cl)c2ccccc2c1O.Cl` are 100% and 100%.
Turning to `N=C(N)NC(=O)Nc1cc(F)c(Cl)c(Cl)c1`, the Inhibition in experiment [1] and in experiment [2] was 100% in each case.
`CCCOc1cc2c(cc1OCCC)C(C=Cc1ccc(Cl)cc1Cl)=NC(C)C2.Cl` (configuration not stated): the Inhibition in experiment [1] amounted to 90%; in experiment [2], 75%.
Take `CN(C)S(=O)(=O)n1ccc2c3c(N)nc(N)nc3ccc21`: the Inhibition in experiment [1] was 94%; in experiment [2], 0%.
In the case of `CCc1ccc(Cc2cnc3nc(N)nc(N)c3c2C)cc1CC`, the Inhibition in experiment [1] is 97%; in experiment [2], 0%.
In the case of `Cc1nc(C)c(-c2ccc(Oc3ccc([S+](C)[O-])cc3)cc2)c(O)c1Br` (configuration not stated), the Inhibition in experiment [1] came to 91%; in experiment [2] it was 64%.
Take `COc1ccc(Cc2cnc(N)nc2N)cc1OCCCOc1ccccc1`: the Inhibition in experiment [1] is given as 91%; in experiment [2], 4%.
Regarding `Nc1nc(Cc2ccc(Cl)cc2)nc(Cc2ccc(Cl)cc2)n1`, the Inhibition in experiment [1] turned out to be 85%; in experiment [2], 0%.
In the case of `CCOc1cc2ncnc(Nc3ccc(OCc4ccccc4OC)c(OC)c3)c2cc1OCC.Cl`, the Inhibition in experiment [1] is recorded as 97%; in experiment [2], 52%.
`CC(=O)Nc1ccc(OCCCCCOc2ccc(NC(C)=O)cc2Cl)c(Cl)c1`: the Inhibition is on record as 93% in experiment [1] and 0% in experiment [2].
In the same order, the values of `Nc1nc(N)c2c(ccc3c2ccn3Cc2ccc3c(c2)OCO3)n1` are 100% and 95%.
On to `CCCCSc1ccc(CNCCCCCCNCc2ccc(SCCCC)c3ccccc23)c2ccccc12.CS(=O)(=O)O`, for which the Inhibition in experiment [1] is 94%; in experiment [2], 48%.
In the same order, the values of `CCCCNCc1ccc(OCc2cccc(COc3ccc(CNCCCC)cc3I)c2)c(I)c1.Cl` are 87% and 13%.
Take `CCN1C(=O)C(=NN=C(S)N2CCCC2)c2ccccc21`: the results for the Inhibition in experiment [1] and in experiment [2] were 91% and 9%, respectively.
As for `CCCc1cc2c3c(N)nc(N)nc3ccc2n1CC`, the results for the Inhibition in experiment [1] and in experiment [2] were 96% and 6%, respectively.
Turning to `COc1ccc(OC)c(CC2c3ccc(Br)c(O)c3CCN2C)c1.Cl` (configuration not stated), the results for the Inhibition in experiment [1] and in experiment [2] were 98% and 97%, respectively.
`Cc1nc(C)c(-c2ccc(Oc3ccc(OC(F)(F)F)cc3)cc2)c(OC(=O)c2ccccc2)c1Cl`: the Inhibition in experiment [1] and in experiment [2] was 97% each time.
On to `COc1ccc(Cc2c(Cl)nc3nc(N)nc(N)c3c2C)cc1`, for which the Inhibition in experiment [1] came to 94%; in experiment [2], 3%.
As for `CCN(CC)CCCC(C)Nc1ccnc2cc(C#N)ccc12` (configuration not stated), the Inhibition was found to be 100% in experiment [1] and 80% in experiment [2].
`Nc1nc(N)c2c(ccc3c2ccn3Cc2ccc(Br)cc2)n1`: the Inhibition was 100% in experiment [1] and 98% in experiment [2].
The matching figures for `CN=C(N)c1ccc(NC(=O)C=Cc2ccc(C(=O)Nc3ccc(C(N)=NC)cc3)cc2)cc1.Cl`: 97% and 100%.
In the case of `COc1ccc(Cc2c(Cl)nc3nc(N)nc(N)c3c2C)c(OC)c1OC`, the Inhibition in experiment [1] is given as 98%; in experiment [2], 0%.

For orientation: Inhibition means the drop in the measured response relative to a control, in per cent.

The record behind these values is ChEMBL document CHEMBL1157539, “Thousands of chemical starting points for antimalarial lead identification” (Nature, 2010).
